# Measurements reported in PubChem BioAssay (NCI).
# About 83,000 compounds went through this panel and 20% of them were active in at least one assay; those are over-represented in the sample as a whole.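 Activity criterion: percent growth below 10, measured after cells in 96-well plates were exposed to a single compound concentration for 48 hours.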 A number with no mark means an inactive call. Active and inactive are the calls of the source.
# Test system: SNB-75 CNS
# Experiment: NCI-60 one-dose screen, 48 h (100 = growth as untreated, 0 = no growth, -100 = all killed)
# Conditions: 10 µM unless noted
row,Compound,growth
1,N#Cc1c(-c2ccc(F)cc2)nc(SCc2ccc(F)cc2)nc1N1CCNCC1,19.3%
2,N#Cc1c(-c2ccc(F)cc2)nc(SCc2ccccc2)nc1N1CCNCC1,-93% (active)
3,CS(=O)(=O)c1ccc(-n2nc(C(=O)NCc3ccccc3)cc2-c2ccc(Cl)cc2)cc1,89.7%
4,Cc1cccc(C)c1Nc1nnc(-c2c[nH]c3ccccc23)o1,88%
5,COc1ccc(/C=C/C(=O)c2ccc(S(=O)(=O)NCCNc3nc(N(C)C)nc(N4CCOCC4)n3)cc2)cc1,61.8%
6,COc1ccc(NC(=O)Cn2c(/C=C/c3cccc(Br)c3)nc3ccccc3c2=O)cc1,-29.7% (active)
7,O=C1CCC(N2C(=O)c3cccc(NCCCCCC(=O)N4CCN(c5ccc6nc7c(nc6c5C(F)(F)F)C(=O)c5ncccc5C7=O)CC4)c3C2=O)C(=O)N1 (stereo unspecified),-75.8% (active)
8,O=C(CSc1nnc(-c2ccc(-c3nc4ccc(Cl)cc4[nH]3)cc2)o1)Nc1ccccc1,-16.8% (active)
9,CC(C)(C)OC(=O)N1CCC2(CC1)Oc1ccccc1[C@H]1CC(c3ccc(Br)cc3)=NN12,72.8%
10,NS(=O)(=O)c1ccc(N2N=C(c3ccc(NC(=O)Nc4ccccc4)cc3)CC2c2ccc(Br)cc2)cc1 (stereo unspecified),-43.1% (active)
11,CC1=C(C(=O)OCc2ccccc2)C(c2ccc(N(C)C)cc2)n2c(nc3ccccc32)N1 (stereo unspecified),61.2%
12,Cc1ccc(O)cc1Nc1nc(SCCN2CCOCC2)nc2c1cnn2CC(Cl)c1ccc(Br)cc1 (stereo unspecified),4.06% (active)
13,C/C(=N/O)c1ccc(NC(=O)CSc2nnc(-c3ccc(-c4nc5ccc(Cl)cc5[nH]4)cc3)o2)cc1,-27.5% (active)
14,CCCCNc1ccc2c3c(cccc13)C(=O)N(NCC(O)COc1ccc3c(C)cc(=O)oc3c1)C2=O (stereo unspecified),94.1%
15,COc1ccc2[nH]c(=O)cc(-n3ncc(C(=O)/C=C/c4cc(OC)c(OC)c(OC)c4)c3C)c2c1,32.2%
16,COc1ccc(-c2cc(-c3cc(OC)c(OC)c(OC)c3)[nH]c(=O)c2C#N)cc1,-22.4% (active)
17,COc1ccc2[nH]c(O)c(N=Nc3nc(-c4ccc(Br)cc4)cs3)c2c1,-41.4% (active)
18,COc1ccc2[nH]cc(-c3cc(N)n4nc(-c5c[nH]c6ccccc56)cc4n3)c2c1,82.1%
19,Nc1cc(-c2c[nH]c3ccc(F)cc23)nc2cc(-c3c[nH]c4ccccc34)nn12,66.2%

row,Compound,growth
1,COC(=O)c1cccc(Oc2ccc(NC(=O)Nc3cc(C(F)(F)F)ccc3F)cc2)c1,-34.1% (active)
2,N#C/C(=C1/C(=O)Nc2ccccc21)c1nnc(NC(=O)c2ccc(-n3c(=O)[nH]c4ccccc4c3=O)cc2)s1,79.5%
3,Cc1ccc(N=Nc2c(N)nn3c(-c4cc5cc(Br)ccc5oc4=O)ccnc23)cc1,61.3%
4,Cc1ccc(C2CC(c3ccc(NC(=O)Nc4ccccc4)cc3)=NN2c2ccc(S(C)(=O)=O)cc2)cc1 (stereo unspecified),56.9%
5,O=C(NN1C(=O)/C(=C/C=C/c2ccc([N+](=O)[O-])o2)SC1=S)c1ccc(O)cc1,-65.1% (active)
6,COc1cc(CNC(=O)C[C@H](C)CCC=C(C)C)ccc1OCc1cn(-c2ccccc2F)nn1,10.6%
7,OC(c1ccccc1)(c1ccccc1)C1CCN(c2ccc3nnc(Cl)n3n2)CC1,61.3%
8,Cc1nc2sccn2c1-c1nnc(SCC(C)C)o1,73.7%
9,N#Cc1ccc(C(=O)CSc2nc3c(c(Nc4ccc(S(N)(=O)=O)cc4)n2)CCC3)cc1,8.38% (active)
10,Cc1cccc(/C=C/c2ccc(NC(=S)NCCCCN(C)C)cc2)c1,-84.4% (active)
11,O=C(N/N=C/c1ccoc1)c1[nH]c2ccc(Br)cc2c1-c1ccccc1,-79.6% (active)
12,O=C(CSc1nc2sc3c(c2c(=O)n1-c1ccc(Cl)cc1)CCCC3)NNC(=O)c1ccc(F)cc1,76%
13,C=CCSc1nnc(-c2ccc(-c3nc4ccc(Cl)cc4[nH]3)cc2)o1,45.9%
14,O=C(N/N=C/c1ccc(Cl)cc1)c1ccc(OCc2nc3ccc(Cl)cc3[nH]2)cc1,53.9%
15,Cc1cccc(NCC(=O)N2CCN(c3ncnc4c3cnn4-c3ccccc3)CC2)c1,53.5%
16,CN(C)c1nc(NCCNS(=O)(=O)c2ccc(C(=O)/C=C/c3ccc(Cl)cc3)cc2)nc(N2CCOCC2)n1,45.4%
17,CC1=C(C(=O)Nc2ccccc2)C(c2cccc(Cl)c2Cl)n2c(nc3ccccc32)N1 (stereo unspecified),47.2%
18,CCOC(=O)/C(F)=C/C1CC1C(c1ccccc1)c1ccccc1 (stereo unspecified),90.4%
19,CN(C(=O)CN1C(=O)/C(=C/c2ccco2)SC1=S)C1CCS(=O)(=O)C1 (stereo unspecified),89%

# Test system: SNB-19 CNS
# Experiment: as above
# Conditions: 10 µM unless noted
row,Compound,growth
1,N#Cc1c(-c2ccc(F)cc2)nc(SCc2ccc(F)cc2)nc1N1CCNCC1,49.6%
2,N#Cc1c(-c2ccc(F)cc2)nc(SCc2ccccc2)nc1N1CCNCC1,-81.4% (active)
3,CS(=O)(=O)c1ccc(-n2nc(C(=O)NCc3ccccc3)cc2-c2ccc(Cl)cc2)cc1,78.9%
4,Cc1cccc(C)c1Nc1nnc(-c2c[nH]c3ccccc23)o1,97.5%
5,COc1ccc(/C=C/C(=O)c2ccc(S(=O)(=O)NCCNc3nc(N(C)C)nc(N4CCOCC4)n3)cc2)cc1,81.2%
6,COc1ccc(NC(=O)Cn2c(/C=C/c3cccc(Br)c3)nc3ccccc3c2=O)cc1,49.3%
7,O=C1CCC(N2C(=O)c3cccc(NCCCCCC(=O)N4CCN(c5ccc6nc7c(nc6c5C(F)(F)F)C(=O)c5ncccc5C7=O)CC4)c3C2=O)C(=O)N1 (stereo unspecified),-72.3% (active)
8,O=C(CSc1nnc(-c2ccc(-c3nc4ccc(Cl)cc4[nH]3)cc2)o1)Nc1ccccc1,-42.4% (active)
9,CC(C)(C)OC(=O)N1CCC2(CC1)Oc1ccccc1[C@H]1CC(c3ccc(Br)cc3)=NN12,78%
10,NS(=O)(=O)c1ccc(N2N=C(c3ccc(NC(=O)Nc4ccccc4)cc3)CC2c2ccc(Br)cc2)cc1 (stereo unspecified),-98.2% (active)
11,CC1=C(C(=O)OCc2ccccc2)C(c2ccc(N(C)C)cc2)n2c(nc3ccccc32)N1 (stereo unspecified),86.2%
12,Cc1ccc(O)cc1Nc1nc(SCCN2CCOCC2)nc2c1cnn2CC(Cl)c1ccc(Br)cc1 (stereo unspecified),20.6%
13,C/C(=N/O)c1ccc(NC(=O)CSc2nnc(-c3ccc(-c4nc5ccc(Cl)cc5[nH]4)cc3)o2)cc1,-86.7% (active)
14,CCCCNc1ccc2c3c(cccc13)C(=O)N(NCC(O)COc1ccc3c(C)cc(=O)oc3c1)C2=O (stereo unspecified),83.9%
15,COc1ccc2[nH]c(=O)cc(-n3ncc(C(=O)/C=C/c4cc(OC)c(OC)c(OC)c4)c3C)c2c1,19.8%
16,COc1ccc(-c2cc(-c3cc(OC)c(OC)c(OC)c3)[nH]c(=O)c2C#N)cc1,8.18% (active)
17,COc1ccc2[nH]c(O)c(N=Nc3nc(-c4ccc(Br)cc4)cs3)c2c1,36.4%
18,COc1ccc2[nH]cc(-c3cc(N)n4nc(-c5c[nH]c6ccccc56)cc4n3)c2c1,13.9%
19,Nc1cc(-c2c[nH]c3ccc(F)cc23)nc2cc(-c3c[nH]c4ccccc34)nn12,-19.1% (active)

row,Compound,growth
1,COC(=O)c1cccc(Oc2ccc(NC(=O)Nc3cc(C(F)(F)F)ccc3F)cc2)c1,10.7%
2,N#C/C(=C1/C(=O)Nc2ccccc21)c1nnc(NC(=O)c2ccc(-n3c(=O)[nH]c4ccccc4c3=O)cc2)s1,51.1%
3,Cc1ccc(N=Nc2c(N)nn3c(-c4cc5cc(Br)ccc5oc4=O)ccnc23)cc1,-13% (active)
4,Cc1ccc(C2CC(c3ccc(NC(=O)Nc4ccccc4)cc3)=NN2c2ccc(S(C)(=O)=O)cc2)cc1 (stereo unspecified),4.8% (active)
5,O=C(NN1C(=O)/C(=C/C=C/c2ccc([N+](=O)[O-])o2)SC1=S)c1ccc(O)cc1,-100% (active)
6,COc1cc(CNC(=O)C[C@H](C)CCC=C(C)C)ccc1OCc1cn(-c2ccccc2F)nn1,55.7%
7,OC(c1ccccc1)(c1ccccc1)C1CCN(c2ccc3nnc(Cl)n3n2)CC1,63.3%
8,Cc1nc2sccn2c1-c1nnc(SCC(C)C)o1,78.7%
9,N#Cc1ccc(C(=O)CSc2nc3c(c(Nc4ccc(S(N)(=O)=O)cc4)n2)CCC3)cc1,-13.3% (active)
10,Cc1cccc(/C=C/c2ccc(NC(=S)NCCCCN(C)C)cc2)c1,-84% (active)
11,O=C(N/N=C/c1ccoc1)c1[nH]c2ccc(Br)cc2c1-c1ccccc1,-97.5% (active)
12,O=C(CSc1nc2sc3c(c2c(=O)n1-c1ccc(Cl)cc1)CCCC3)NNC(=O)c1ccc(F)cc1,32%
13,C=CCSc1nnc(-c2ccc(-c3nc4ccc(Cl)cc4[nH]3)cc2)o1,76.1%
14,O=C(N/N=C/c1ccc(Cl)cc1)c1ccc(OCc2nc3ccc(Cl)cc3[nH]2)cc1,35%
15,Cc1cccc(NCC(=O)N2CCN(c3ncnc4c3cnn4-c3ccccc3)CC2)c1,88.9%
16,CN(C)c1nc(NCCNS(=O)(=O)c2ccc(C(=O)/C=C/c3ccc(Cl)cc3)cc2)nc(N2CCOCC2)n1,60%
17,CC1=C(C(=O)Nc2ccccc2)C(c2cccc(Cl)c2Cl)n2c(nc3ccccc32)N1 (stereo unspecified),67.5%
18,CCOC(=O)/C(F)=C/C1CC1C(c1ccccc1)c1ccccc1 (stereo unspecified),95.9%
19,CN(C(=O)CN1C(=O)/C(=C/c2ccco2)SC1=S)C1CCS(=O)(=O)C1 (stereo unspecified),95.7%
